# Screening data: PubChem BioAssay, National Center for Advancing Translational Sciences (NCATS)
# Hits are enriched below; roughly 2.2% of the tested compounds scored in any of these assays.
# Abeta rescue: qHTS for compounds that reverse cellular toxicity of Amyloid beta (A-beta) peptide in yeast: Primary Screen; 410,000 tested, 0.063% active; Potency, µM (top dose mostly 46.1 µM), usual class: activators; yeast expressing A-beta42, growth rescue, OD600, 48 h; response scale: 0% DMSO, 100% iron-clioquinol control; AID 1347071, 2019; further: nearly all actives have a fitted effect of over 55% in size
#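 Growth rescue measured by 600 nm absorbance after 48 h yeast culture at 30 C with compound. Values normalized between DMSO and an equimolar ferric chloride plus clioquinol control.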
# Mito fusion yeast: qHTS Assay for Small Molecule Inhibitors of Mitochondrial Division or Activators of Mitochondrial Fusion | S. cerevisiae fusion-defective mutant growth rescue, CellTiterGlo 48 h | Potency, µM (doses to about 46.1 µM), inactives show at the highest dose growth rescue (activation), hits mostly activators | 320,000 tested, 0.23% active; further: % of control where 0% means no effect; nearly all actives have a fitted effect of over 45% in size
#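 Temperature-sensitive fusion-defective S. cerevisiae (e.g. fzo1-1, mgm1-5) were grown with compound in YPEG medium (3% ethanol, 3% glycerol) for 48 hours at 37C. Growth rescue was measured as viability by CellTiterGlo luminescence after 10 minutes at ambient.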
# TDP43 rescue: qHTS of TDP-43 Inhibitors. TDP-43 expressing yeast growth rescue, BacTiter-Glo, 24 h. Potency, µM (highest dose often 46.1 µM), without a hit: top-dose growth rescue (activation), hits mostly activators. 410,000 tested, 1.8% active. AID 652104, 2013; further: % of control where 0% means no effect; nearly all actives have a fitted effect of over 50% in size
#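 In this qHTS, compounds that restore growth of yeast expressing TDP-43 appear as activators. Cells (OD600=0.02, galactose medium, raffinose-pregrown) are incubated with compound 24 hr at 30 deg C and growth is quantified by BacTiter-Glo.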
# aSyn rescue: qHTS of alpha-syn Inhibitors | Potency, µM (top dose mostly 46.1 µM), inactives show top-dose growth rescue (activation), usual class: activators | Yeast expressing alpha-synuclein, growth rescue, BacTiter-Glo, 24 h | 370,000 tested, 0.14% active; further: % of control where 0% means no effect; nearly all actives have a fitted effect of over 65% in size
#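 Readout is rescue of growth in alpha-synuclein-expressing yeast, so inhibitors of toxicity appear as activators. Growth after 24 hr at 30 deg C in galactose medium is quantified by luminescence.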
# FUS yeast rescue: qHTS for Suppressors of FUS Proteinopathy: Primary screen using FUS-linked yeast assay; 390,000 tested, 0.24% active; Potency, µM (top dose mostly 76.6 µM), usual class: activators; S. cerevisiae FUS-expressing, growth rescue, OD600, 24 h; AID 1347120, 2019;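 further: plate controls were DMSO vehicle for no effect and reference control for full effect; nearly all actives have a fitted effect of over 55% in size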
#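 S. cerevisiae expressing FUS from galactose induction served as the toxicity model. Growth after 24hr at 30C, read as absorbance at 600 nm, indicates suppression of toxicity; compounds dosed at several concentrations.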
# An asterisk follows results filed as active; i = inactive; ? = inconclusive; · = no result shown. The call rests on the fitted dose curve; in most records, active means well fitted curve in the direction sought with a large enough effect; inconclusive means small, poorly fitted or top-dose-only effect, or another doubt; inactive means no such curve, though single readings can be large; an effect the other way counts as inactive or inconclusive. Potency means the concentration at half of the fitted maximal effect.
SMILES,Abeta rescue,Mito fusion yeast,TDP43 rescue,aSyn rescue,FUS yeast rescue
Cc1cccc(C)c1OCC(=O)Nc1nc(-c2ccc(Br)cc2)ns1,i,·,10%,·,i
O=S(=O)(NCCc1csc(-c2cccc(F)c2)n1)c1cc(F)ccc1F,?,·,2.5µM*,·,i
COc1ccc(C)cc1NC(=O)COC(=O)c1ccc([N+](=O)[O-])o1,i,-6%,11µM*,2%,i
Cc1ncc(CO)c(CO)c1OCC(O)CN1CCN(c2ccc(F)cc2)CC1 (stereo not drawn),i,·,16%,-3%,i
N#C/C(=C\c1ccc([N+](=O)[O-])cc1)c1ccccn1,i,-7%,13µM*,5%,i
Cc1ccccc1OC(C)C(=O)Nc1ccc2c(c1)OCCO2 (stereo not drawn),i,8%,11µM*,6%,i
CC1(C)N=C(SCc2ccc(F)cc2)c2ccccc2N1,i,·,11µM*,·,i
CCN(CC)C(=O)c1cccc(-c2csc(C(C)(O)c3ccc(F)c(F)c3)n2)c1 (stereo not drawn),i,·,14µM*,1%,?
Cc1ccc(Cl)c2sc(NC(=O)C3=COCCO3)nc12,i,9%,11µM*,-7%,i
CC(=O)Nc1c(C(=O)c2ccccc2)oc2ccccc12,i,5%,7.9µM*,·,i
CC(C)(C)C(=O)C(Cc1ccccc1)n1cncn1 (stereo not drawn),i,2%,?,?,i
Cc1cccc(N2CCN(C(=O)c3cccs3)CC2)c1C,i,-1%,5.6µM*,4%,i
CCOC(=O)c1cccc(NC(=O)CCn2c(-c3ccc(F)cc3)cc(C(=O)OCC)c2C)c1,i,·,7%,·,i
Cc1c(C(=O)O)cccc1-c1ccc(/C=N/Nc2ccc(Br)cc2)o1,i,20µM*,-93%,-54%,?
COc1ccc(CCNS(=O)(=O)c2ccc(Br)s2)cc1,i,0%,11µM*,1%,i
CCN1CCCC1CN(Cc1cc2cc(C)ccc2[nH]c1=O)C(=O)Nc1ccccc1OC (stereo not drawn),i,11%,-6%,-1%,22µM*
COc1ccc(-c2nc(CNS(=O)(=O)c3ccc(F)cc3)cs2)cc1,i,·,24%,·,i
Cc1cc(C)nc(Nc2ccc(C)c([N+](=O)[O-])c2)n1,i,10%,20µM*,1%,i
Clc1ccc(Oc2nnnn2-c2ccccc2)cc1,i,0%,11µM*,-3%,i
COc1ccc2nc(N3CCC(O)CC3)c(C#N)cc2c1,i,3%,3%,4%,i
Cc1ccc(-c2cc(C(=O)O)n(Cc3ccccc3)n2)cc1,i,·,?,·,i
O=C(Nc1ccccc1)N1CCN(c2ccc(F)cc2)CC1,i,7%,6%,0%,i
C=C1CCC[C@]2(C)C[C@H]3OC(=O)C(CNC(C)(CO)CO)[C@H]3CC12 (stereo partly drawn),i,-2%,-15%,-19%,i
COCCCNC(=O)c1[nH]c2ccccc2c1Sc1ccc(C)cc1,i,·,23%,·,i
COc1ccccc1NC(=O)C1=C(C)Nc2nc(SCc3ccccc3F)nn2C1c1cccs1 (stereo not drawn),i,·,5%,·,i
SMILES,Abeta rescue,Mito fusion yeast,TDP43 rescue,aSyn rescue,FUS yeast rescue
COc1ccc([C@H]2C[C@@H](O)[C@H](n3cc(C4CC4)nn3)CN2Cc2cccs2)cc1,i,·,0%,15%,i
CC(C)Oc1ccc(F)cc1-c1cc(C(=O)NCc2cccs2)[nH]n1,i,·,35µM*,28%,?
Cc1ccccc1Nc1ccc([N+](=O)[O-])cn1,i,18%,?,-14%,i
CCOC(=O)N1CCN(C(=O)C2CCN(S(=O)(=O)c3cc(Cl)ccc3Cl)CC2)CC1,i,13%,11µM*,15%,?
COc1ccc(/C=C2\CC3(OC(=O)c4ccc(F)cc4)CCCN2C3)cc1 (stereo not drawn),·,·,·,·,i
Cc1cccc(OCCn2c(=O)n(C)c3ccccc32)c1,i,13%,?,22µM*,i
Cc1sc2nc(-c3cccnc3)nc(Cl)c2c1-c1ccccc1,i,3%,25µM*,-23%,·
Cc1ccc(S(=O)(=O)CC(=O)Nc2nc(-c3ccccc3)cs2)cc1,i,14%,10µM*,12%,i
NNC(=S)Nc1ccc(OC(F)(F)F)cc1,11µM*,-1%,3%,0%,i
COCCNc1nc(-c2cc(-c3ccccc3)on2)cc(C(C)C)n1,i,-20%,16µM*,-12%,i
Cc1c(NC(=O)C(C)OC(=O)c2c3c(nc4ccccc24)CCC3)c(=O)n(-c2ccccc2)n1C (stereo not drawn),i,-6%,0%,-4%,22µM*
COc1ccc(-c2nc3c4ccccc4ccn3c2Cc2ccc(C)cc2)cc1OC,i,·,10µM*,22%,i
COc1cc2cc(C(c3nnnn3C(C)(C)C)N3CCc4ccccc43)c(=O)[nH]c2cc1OC (stereo not drawn),i,-1%,-22%,10%,28µM*
COc1ccc(OC)c(NC(=O)CSc2nc3n[nH]c(C)c3c(=N)n2-c2cccc(Cl)c2C)c1,i,6.3µM*,3%,4%,?
c1coc(-c2ccc3ncnc(NCc4cccs4)c3c2)c1,·,9%,·,·,·
CC(C)n1nnnc1C1c2ccccc2C(=O)N1Cc1ccc(F)cc1 (stereo not drawn),i,·,0%,7%,i
C=CCN=c1scc(-c2ccc3c(c2)NC(=O)CO3)n1/N=C(\C)c1ccccn1,i,4%,13µM*,-26%,i
CCc1ccccc1OCC(=O)Nc1nc(-c2cccnc2)cs1,?,4%,6.3µM*,?,i
O=C(O)Cc1ccc(Oc2ncc(C(F)(F)F)cc2Cl)cc1,i,-9%,13µM*,2%,i
O=C(COc1ccccc1)Nc1ccccc1C(=O)NCc1ccco1,i,12%,20µM*,1%,i
Oc1oc(-c2ccccc2)nc1C=Nc1cccc2ccccc12,i,11µM*,26%,-15%,i
Cc1ccc(-n2ncc3c(Nc4ccc5c(c4)OCCO5)ncnc32)cc1C,i,·,16%,·,i
Cc1cc(C)c(OCC(=O)Nc2nc(-c3ccccn3)cs2)c(C)c1,i,6%,-14%,13µM*,?
COc1ccc(-c2ccc3c(N)c(C(=O)NCc4ccc(Cl)cc4)sc3n2)cc1,i,·,?,·,i
O=C(Nc1ccc(OCc2ccccc2)cc1)c1cccnc1,i,4%,-8%,-8%,i
Cc1nc(CS(=O)(=O)c2ccccc2)cc(Sc2ccc(Cl)cc2)n1,i,24%,?,15%,i
